Source: PubChem BioAssay
mHTT-CaM PPI inh: mHTT-calmodulin interaction abrogation; P42858; AlphaScreen His-mHTT/GST-CaM binding, luminescence; inhibition, % at 15 µM; hit rate 3.6% among 190,000
Pf apPOL block: Pf-apPOL DNA polymerase inhibition | Recombinant Pf-apPOL, molecular beacon fluorescence, 1.5 h | hit rate 0.25% among 210,000 | inhibition, % at 10 µM
Each line names hits and unclear results; the compound was inactive in the other large screens. Compounds with a hit are over-represented: about 3.5% of the library has one in this group of screens. Cut-off read from the data, not from the text of the source: active = inhibition above about 50%; inactive = the rest.

Cc1ccc(N2C(=O)NC3CC2(C)Oc2ccc(Br)cc23)cc1F (stereo not given)	none
O=C1[C@H](Cc2ccccc2)NC/C=C\C[C@H](c2ccco2)N1Cc1ccccc1	mHTT-CaM PPI inh 51.0
O=C(Nc1nc2c(s1)CN(S(=O)(=O)c1cccnc1)CC2)c1ccco1	none
CS(=O)(=O)c1ccc(Sc2cccc3cccnc23)c([N+](=O)[O-])c1	none
CCOC(=O)N1CCC2(CC1)N=C(c1cc(Cl)ccc1O)CC(c1ccccc1O)N2 (stereo not given)	mHTT-CaM PPI inh 100
CCOc1ccc(C(=O)N2CCc3c(c(C(=O)NCc4ccc(F)cc4)nn3C)C2)cc1	none
COC1CCCc2oc(-c3ccsc3)c(C#CCO)c21 (stereo not given)	mHTT-CaM PPI inh 52
CC(=O)N(Cc1ccc2c(c1)CN(C(=O)C(C)(C)C)CCO2)c1ccc(C)cc1	mHTT-CaM PPI inh 73
CNC(=O)c1cc(NC(=O)C2CCC2)cc2nc(C)ccc12	none
Cc1ccc(C2=NNC(C(O)C(O)C(O)C(C)O)S2)cc1 (stereo not given)	none (no result: Pf apPOL block)
COCCn1cnc2sc(C(=O)Nc3cccc(C(F)(F)F)c3)c(C)c2c1=O	none
NS(=O)(=O)c1cc(C(=O)N2CCc3ccccc32)c(Cl)cc1Cl	mHTT-CaM PPI inh 60.0
CCOC(=O)c1c(N)sc2c1CCCCC2	none (no result: mHTT-CaM PPI inh)
Cc1cccc(C(=O)Nc2ccc3c(c2)Sc2ncccc2C(=O)N3C)c1	mHTT-CaM PPI inh 65
COc1ccccc1-n1nc(C(=O)N2CCC(Cc3ccccc3)CC2)c2ccccc2c1=O	mHTT-CaM PPI inh 58
COc1ccc(CNC(=O)c2ccnc(N3CCNC(c4ccccc4)C3)c2)c(OC)c1 (stereo not given)	none
O=C(Nc1nnc(C2CC(=O)N(c3ccccc3)C2)o1)c1ccccc1 (stereo not given)	none
CCc1ccc(NC(=O)c2cncc(-c3ccc(C)cc3)c2)cc1	none
Cc1ccc(-c2c(C#N)c(N)n3c(nc4ccccc43)c2C#N)cc1	none
O=C1C(c2ccccn2)=C(O)c2ccccc21	none
Cc1ccc([C@H]2C[C@H](O)[C@@H](n3cc(-c4ccc(F)cc4)nn3)CN2Cc2cccs2)cc1	none
CCCCNC(=O)c1sc2ncn(CC(=O)Nc3cccc(C(F)(F)F)c3)c(=O)c2c1C	mHTT-CaM PPI inh 68
CC(C)C(=O)NCc1csc(C2CCCN(C(=O)c3ccc(Cl)cc3)C2)n1 (stereo not given)	none
Cc1ccc2[nH]c3c(c2c1)CCCC3NCc1ccc(F)cc1 (stereo not given)	mHTT-CaM PPI inh 57.0
COc1cccc(C(=O)N2CCN(c3cc(Cl)ccc3C)CC2)c1OC	mHTT-CaM PPI inh 100
CCCCCCN1C[C@@H](n2cc(C3CC3)nn2)[C@H](O)C[C@@H]1c1ccc(Cl)cc1	none
COc1cccc(C2=NC(c3ccc(F)cc3)NC(c3ccc(OC)cc3O)C2)c1 (stereo not given)	mHTT-CaM PPI inh 53.0
CCCNc1nc(C)nc2c1c(C)nn2-c1ccc(C)cc1	none
CS(=O)(=O)N1CCN(c2ccc([N+](=O)[O-])c(NCc3ccc(Cl)cc3)c2)CC1	mHTT-CaM PPI inh 56
Cc1nc(N)sc1-c1csc(Nc2cccc(C(=O)O)c2)n1	none
Oc1ccccc1C1=NNC(c2ccc(Br)cc2)C1 (stereo not given)	mHTT-CaM PPI inh 57
CC(=O)Nc1cccc(OCCCNC(=O)c2c(-c3c(F)cccc3Cl)noc2C)c1	none (no result: mHTT-CaM PPI inh)
CC1(c2ccc(Cl)cc2)CC(C)(C)N(C(=O)c2cccnc2)c2ccccc21 (stereo not given)	none
Cc1nn(S(=O)(=O)c2cccc([N+](=O)[O-])c2)c(C)c1Br	none
COc1cccc(C2CC(c3ccccc3C)n3nnnc3N2)c1 (stereo not given)	none
C=C1CCN([C@@H](Cc2ccccc2)C(=O)NCc2ccc(Cl)c(Cl)c2)S(=O)(=O)c2ccccc21	none
O=C(c1ccc(F)cc1)N1CCC(Cc2ccccc2)CC1	none
CCCCC(=O)NCCC1CCN(C(=O)c2ccc(C)cc2)CC1	none
CS(=O)(=O)NC1CC2CC1N(C(=O)NCc1cccc(F)c1)C2 (stereo not given)	none
CS(=O)(=O)Nc1cccc(NC(=O)C2CCCN(c3ccc(-n4ccnc4)nn3)C2)c1 (stereo not given)	none
O=C(C1CC1)N1CCCC(c2ccnc(Nc3cccc(F)c3)n2)C1 (stereo not given)	none
O=[N+]([O-])c1cc(C=Nc2c(-c3ccco3)nc3ccccn23)ccc1Cl	none
COc1cc(N2CN=c3s/c(=C\c4cccc(Cl)c4)c(=O)n3C2)cc(OC)c1OC	none
O=C1C(=O)N(Cc2ccc(Cl)cc2)c2ccc(S(=O)(=O)N3CCOCC3)cc21	mHTT-CaM PPI inh 92
O=C1/C(=C/c2cc([N+](=O)[O-])ccc2O)Sc2ccccc21	mHTT-CaM PPI inh 73
COc1cc(C=C2Oc3c(ccc(O)c3CN3CCCCC3C)C2=O)cc(OC)c1OC (stereo not given)	none
Brc1ccc2[nH]c3c(c2c1)CCCC3NCc1ccccc1 (stereo not given)	mHTT-CaM PPI inh 100.3
CCOc1ccc(S(=O)(=O)NC(=O)c2ccccc2)cc1	none
O=C(Nc1ccccc1Cl)c1ncn[nH]1	none
O=C(NCc1cccnc1)c1ccc(-c2ccsc2)nc1	none
